The panel holds about 83,000 compounds, 20% with a hit somewhere; the sample as a whole holds those more often.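 Plates (96-well) were seeded with cells, treated with compound at one concentration, and incubated for 48 hours before percent growth was determined.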 A number with no mark means an inactive call. Active and inactive are the calls of the source. How the source made its calls: active means growth percent below 10; inactive means the rest.
Columns and labels:
Experiment in all cases: NCI-60 one-dose screen, 48 h (100 = growth as untreated, 0 = no growth, -100 = all killed)
Settings in all cases: 10 µM unless noted
[1] = system: NCI/ADR-RES ovarian
[2] = system: T-47D breast
[3] = system: BT-549 breast
[4] = system: MDA-MB-435 melanoma
[5] = system: SW-620 colon
[6] = system: MCF7 breast
[7] = system: HCT-116 colon
[8] = system: HCC-2998 colon
[9] = system: KM12 colon

| Structure (SMILES) | growth [1] | growth [2] | growth [3] | growth [4] | growth [5] | growth [6] | growth [7] | growth [8] | growth [9] |
| --- | --- | --- | --- | --- | --- | --- | --- | --- | --- |
| O=C(Nc1ccc(Cl)cc1)Nc1nccs1 | 8.57% (active) | 40.1% | 44.1% | -49.4% (active) | 26.4% | 15.2% | 41.2% | 69.5% | 34.3% |
| CC(=O)O[C@H]1C(=O)[C@@]2(C)[C@H]([C@H](OC(=O)c3ccccc3)[C@]3(O)C[C@H](OC(=O)[C@H](OC(=O)OC[C@H]4COC(C)(C)O4)[C@@H](NC(=O)c4ccccc4)c4ccccc4)C(C)=C1C3(C)C)[C@]1(OC(C)=O)CO[C@@H]1C[C@@H]2O | 70.1% | 31.3% | 9.68% (active) | -73.7% (active) | 27.8% | 9.62% (active) | 4.97% (active) | 1.92% (active) | 11.9% |
| COc1ccc(N(CC(=O)NCCC[Te]c2ccccc2)C(=O)CCSC2=C(C)C(=O)c3ccccc3C2=O)cc1 | -36.3% (active) | -57.7% (active) | -18.2% (active) | 11.9% | 5.47% (active) | -22.3% (active) | -65.1% (active) | -35.4% (active) | -17.3% (active) |
| Clc1cc(N2CC2)nc(N2CC2)n1 | 71.7% | 87.3% | 71.8% | 93.7% | 61.6% | 34.2% | 64.9% | 78.2% | 97.3% |
| CC[C@H](C)[C@H](NC(=O)C12C3C4C1C1C2C3C41NC)C(=O)N(C)[C@H](C[C@@H](OC(C)=O)c1nc(C(=O)N[C@@H](Cc2ccccc2)C[C@H](C)C(=O)OC)cs1)C(C)C (some centres not stated) | 72.6% | 40.5% | 2.04% (active) | -27.9% (active) | 21.6% | 17.2% | 4% (active) | 15.9% | 15% |
| CN1CCC(O)(c2ccc(F)cc2)C(C(=O)c2ccc(F)cc2)C1 (configuration not stated) | 103% | 94.7% | 96% | 110% | 99% | 85.3% | 101% | 101% | 105% |
| CCCCCCC(=O)NC1=C(N2CC2)C(=O)C(NC(=O)CCCCCC)=C(N2CC2)C1=O | 60.1% | 11.4% | 28% | 13.4% | 56.9% | 19.1% | -14.1% (active) | 53.9% | 48.8% |
| Fc1c[c-]c(-c2ccccn2)c(F)c1.[CH3-].[Pt+2].c1ccc([PH+](c2ccccc2)c2ccccn2)cc1 | 32.1% | -7.66% (active) | -1.42% (active) | -50.5% (active) | -11.6% (active) | -16.3% (active) | -43.8% (active) | 20.2% | 10.4% |
| O=C(Nc1ccc(Br)cc1)c1cc(Br)cc(Br)c1O | -6.08% (active) | -2.63% (active) | -28% (active) | 1.23% (active) | -15.7% (active) | 8.07% (active) | -13.9% (active) | 52.1% | -44.2% (active) |
| COC1=CC(=O)O[C@@H](/C=C/c2ccc3c(c2)OCO3)C1 | 95.7% | 93.2% | 95% | 100% | 104% | 99.7% | 105% | 111% | 103% |
| O=C(Nc1ccncc1F)c1cn(CC2CC2)c2ccccc12 | 101% | 92.3% | 94.4% | 106% | 105% | 94.9% | 99.5% | 106% | 104% |
| Cc1sc2c(c1C)C(c1ccc(Cl)cc1)=N[C@@H](CC(=O)OC(C)(C)C)c1nnc(C)n1-2 | 34.2% | 51.9% | 58.5% | 30% | 52.4% | 19.1% | 31% | 19.1% | 40.7% |
| Cc1cc(NC(=O)NCc2ccc(N3C(N)=NC(N)=NC3(C)C)cc2)ccc1S(=O)(=O)F | 112% | 59.7% | 42% | 32.7% | 23.9% | 23.2% | 23.3% | 5.34% (active) | 16.2% |
| Nc1nnnc2nc[nH]c12 | 0.552% (active) | -26.6% (active) | 43.8% | -11.8% (active) | 11% | 15.3% | -11.8% (active) | 17.1% | 25.6% |
| O=C(CCCCCNC1=CC(=O)c2ccccc2C1=O)NCCC[Te]c1ccccc1 | -0.191% (active) | -60.5% (active) | -27.7% (active) | -15.5% (active) | -7.07% (active) | 4.88% (active) | -51% (active) | -48.7% (active) | -41.6% (active) |
| CCCCC1(CCC)C(=O)NC(=S)NC1=O | 102% | 92.3% | 107% | 116% | 109% | 95.7% | 99.2% | 106% | 109% |
| C[N+]12CN3CN(CN(C3)C1)C2 | 97.9% | 93% | 113% | 101% | 96.7% | 97.3% | 92.8% | 99.3% | 111% |
| CCN(CC)c1ccc2c(c1)OC(N)=C(C#N)C2c1cc(OC)c2c(c1)OCO2 (configuration not stated) | -5.05% (active) | 57.1% | 16.6% | -13% (active) | 20.6% | 14.4% | -8.55% (active) | -3.32% (active) | 2.07% (active) |
| C[C@]12C[C@@H](CO)[C@H](O)C[C@@H]1CC[C@@H]1[C@@H]2CC[C@]2(C)[C@@H](O)CC[C@@H]12 | 99.6% | 104% | 78.9% | 105% | 101% | 121% | 103% | 97.9% | 101% |
| COC(=O)[C@@H](C)C[C@H](Cc1ccccc1)NC(=O)c1csc([C@@H](C[C@H](C(C)C)N(C)C(=O)C2(NC(=O)[C@H]3CCCCN3C)CCC2)OC(C)=O)n1 | 46.5% | 50.1% | 11.6% | -25.3% (active) | 23% | 21.9% | 3.39% (active) | 12.4% | 5.71% (active) |
| CC1(C)N=C(N)N=C(N)N1c1ccc(CCC(=O)Nc2ccc(S(=O)(=O)F)cc2)c(Cl)c1 | 58.4% | 70.5% | 51% | 37.7% | 24.8% | 15.1% | 26.8% | 14.3% | 12.2% |
| Cc1ccc(C(Cc2ccccc2)NCCO)cc1 (configuration not stated) | 100% | 67.7% | 69.3% | 99.1% | 104% | 93.4% | 90% | 99.9% | 90% |
| ClC1=C(Cl)C(Cl)(C2(Cl)C(Cl)=C(Cl)C(Cl)=C2Cl)C(Cl)=C1Cl | 4.66% (active) | -45.4% (active) | -12.3% (active) | -50.9% (active) | -52.8% (active) | -40.9% (active) | -73.4% (active) | 52.1% | 84.5% |
| CC[C@H](C)[C@H](NC(=O)C12CC(NC(C)=O)(C1)C2)C(=O)N(C)[C@H](C[C@@H](OC(C)=O)c1nc(C(=O)N[C@@H](Cc2ccccc2)C[C@H](C)C(=O)OC)cs1)C(C)C | 80.5% | 50.1% | 4.76% (active) | -59% (active) | 23.7% | 15.7% | 3.73% (active) | 24.8% | 12.5% |
| Cn1cc(-c2csc(-c3cn(CCCCN4CCCCC4)c4ccc(F)cc34)n2)c2cccnc21 | 81.7% | 81.5% | 81.1% | -91.1% (active) | -69.9% (active) | -55.9% (active) | 94.9% | 96.5% | 82.5% |
| COc1ccc(/C=C\c2cc(OC)c(OC)c(OC)c2)cc1OCC(=O)Nc1nc2ccc(C(F)(F)F)cc2s1 | -11.8% (active) | 37.7% | 43.1% | -34.9% (active) | 28.3% | 15.1% | 13.8% | 64.7% | 17.9% |
| COc1ccc(/C=C\c2cc(OC)c(OC)c(OC)c2)cc1NC(=O)/C=C/c1cc(OC)c(OC)c(OC)c1 | 8.42% (active) | 30% | 44% | -53.2% (active) | 47.6% | 25.2% | 44.6% | 91.2% | 28.6% |
| C/C(=C\c1ccn(-c2ccc(N)c(F)c2)n1)[C@@H]1C[C@@H]2O[C@]2(C)CCC[C@H](C)[C@H](O)[C@@H](C)C(=O)C(C)(C)[C@@H](O)CC(=O)O1 | -3.5% (active) | 38.5% | 12.2% | -41.1% (active) | 44.7% | 16.3% | 10.7% | 4.73% (active) | 12.5% |

— PubChem BioAssay (NCI)
